# The full data set covers some 7,900 targets. This sample favours those with a hit. About 0.6% of all pairs of compound and target were hits. Values without a mark were called inactive.
# Compound: c1cn2cc(-c3ccc4cn[nH]c4c3)nc(Nc3ccc(N4CCOCC4)cc3)c2n1 [entospletinib]
# Assay: log2 fold change, soluble protein after heating vs DMSO (PISA); higher = thermal stabilisation; K562 cells, 10 uM, 30 min; active = over 0.2 and 3.5 SD of the protein, either way, in both replicates (recomputed)
# Summary of the method: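 K562 cells at 2×10^6 cells/mL were treated for 30 min with 10 μM compound, and aliquots were heated for 3 min over 48°C-58°C before pooling. Extraction used PBS with 0.5% NP-40 at 4°C, and soluble protein was the supernatant after 21,000xg for 90 min, measured by TMTpro 16plex LC-MS/MS with channel sums equalised. Thermal stability values, relative to control samples and from duplicates, are log2 fold changes.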
# Sequence of UniProt Q14677 (Q14677 whole entry, looked up): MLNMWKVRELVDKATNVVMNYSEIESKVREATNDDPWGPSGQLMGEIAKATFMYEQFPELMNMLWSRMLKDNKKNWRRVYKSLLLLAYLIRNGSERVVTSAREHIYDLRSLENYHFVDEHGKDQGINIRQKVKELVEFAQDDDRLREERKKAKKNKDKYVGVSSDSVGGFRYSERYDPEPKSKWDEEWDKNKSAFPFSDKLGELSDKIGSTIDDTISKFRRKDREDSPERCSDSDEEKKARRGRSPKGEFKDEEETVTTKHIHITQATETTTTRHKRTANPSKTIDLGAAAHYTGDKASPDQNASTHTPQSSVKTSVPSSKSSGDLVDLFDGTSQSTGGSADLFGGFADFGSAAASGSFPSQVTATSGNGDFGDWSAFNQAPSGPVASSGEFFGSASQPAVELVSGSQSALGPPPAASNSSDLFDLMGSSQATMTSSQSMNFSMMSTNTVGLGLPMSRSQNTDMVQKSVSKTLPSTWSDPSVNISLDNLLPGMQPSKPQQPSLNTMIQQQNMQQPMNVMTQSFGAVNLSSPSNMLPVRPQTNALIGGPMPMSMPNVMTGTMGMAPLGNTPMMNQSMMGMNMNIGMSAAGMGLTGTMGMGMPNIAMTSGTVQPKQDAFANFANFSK
# Sequence of UniProt P42574 (P42574 whole entry, looked up): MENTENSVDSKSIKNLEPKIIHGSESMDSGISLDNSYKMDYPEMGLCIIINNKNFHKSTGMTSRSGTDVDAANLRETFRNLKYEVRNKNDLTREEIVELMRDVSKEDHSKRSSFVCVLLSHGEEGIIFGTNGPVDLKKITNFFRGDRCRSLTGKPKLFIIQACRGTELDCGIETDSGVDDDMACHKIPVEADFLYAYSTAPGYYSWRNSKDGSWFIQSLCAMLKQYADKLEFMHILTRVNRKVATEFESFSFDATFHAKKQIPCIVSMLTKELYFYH
# Sequence of UniProt Q9H9S4 (Q9H9S4 whole entry, looked up): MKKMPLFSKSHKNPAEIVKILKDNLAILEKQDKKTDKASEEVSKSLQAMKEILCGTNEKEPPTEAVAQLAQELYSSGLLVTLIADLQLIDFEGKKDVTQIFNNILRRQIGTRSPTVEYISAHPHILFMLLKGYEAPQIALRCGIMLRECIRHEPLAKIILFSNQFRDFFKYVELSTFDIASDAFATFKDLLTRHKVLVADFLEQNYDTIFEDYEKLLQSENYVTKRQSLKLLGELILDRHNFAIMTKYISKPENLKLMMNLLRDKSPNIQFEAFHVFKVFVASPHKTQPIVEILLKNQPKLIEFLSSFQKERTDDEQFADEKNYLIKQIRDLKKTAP
# Sequence of UniProt Q9Y5P4 (Q9Y5P4 whole entry, looked up): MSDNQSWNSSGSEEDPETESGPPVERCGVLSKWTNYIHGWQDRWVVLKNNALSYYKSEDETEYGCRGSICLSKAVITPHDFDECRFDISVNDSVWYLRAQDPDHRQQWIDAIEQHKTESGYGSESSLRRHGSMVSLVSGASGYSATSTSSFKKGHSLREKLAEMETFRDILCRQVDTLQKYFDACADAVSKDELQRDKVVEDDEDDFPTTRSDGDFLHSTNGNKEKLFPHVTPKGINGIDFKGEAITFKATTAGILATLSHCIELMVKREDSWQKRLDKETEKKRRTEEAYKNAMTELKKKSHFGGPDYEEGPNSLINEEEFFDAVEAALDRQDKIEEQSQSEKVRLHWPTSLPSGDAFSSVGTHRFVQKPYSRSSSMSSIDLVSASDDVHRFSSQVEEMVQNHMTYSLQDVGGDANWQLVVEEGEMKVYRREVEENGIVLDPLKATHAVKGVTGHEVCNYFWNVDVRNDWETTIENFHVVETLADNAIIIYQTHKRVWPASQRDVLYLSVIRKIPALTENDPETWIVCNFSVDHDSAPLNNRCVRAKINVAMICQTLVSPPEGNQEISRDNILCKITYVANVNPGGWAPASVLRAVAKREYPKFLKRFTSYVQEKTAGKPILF
# Sequence of UniProt Q8N684 (Q8N684 whole entry, looked up): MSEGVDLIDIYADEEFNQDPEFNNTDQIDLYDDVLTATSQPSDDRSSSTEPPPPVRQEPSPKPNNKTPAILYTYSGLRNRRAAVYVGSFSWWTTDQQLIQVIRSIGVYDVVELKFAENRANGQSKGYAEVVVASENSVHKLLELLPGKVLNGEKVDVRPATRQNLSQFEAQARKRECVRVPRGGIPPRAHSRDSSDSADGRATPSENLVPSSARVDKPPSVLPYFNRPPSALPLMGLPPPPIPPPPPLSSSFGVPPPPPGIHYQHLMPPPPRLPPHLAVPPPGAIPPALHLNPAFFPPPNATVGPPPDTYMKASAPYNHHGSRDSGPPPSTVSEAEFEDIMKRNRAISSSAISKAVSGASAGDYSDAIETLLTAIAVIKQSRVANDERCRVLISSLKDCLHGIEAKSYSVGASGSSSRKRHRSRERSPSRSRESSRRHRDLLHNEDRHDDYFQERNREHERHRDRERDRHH
# Sequence of UniProt P83916 (P83916 whole entry, looked up): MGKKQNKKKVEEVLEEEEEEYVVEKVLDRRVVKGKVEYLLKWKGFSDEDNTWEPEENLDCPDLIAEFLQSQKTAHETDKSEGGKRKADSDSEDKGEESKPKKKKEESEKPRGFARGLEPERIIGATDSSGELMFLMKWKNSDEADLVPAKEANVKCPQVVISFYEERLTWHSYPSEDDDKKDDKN
# Sequence of UniProt P48729 (P48729 whole entry, looked up): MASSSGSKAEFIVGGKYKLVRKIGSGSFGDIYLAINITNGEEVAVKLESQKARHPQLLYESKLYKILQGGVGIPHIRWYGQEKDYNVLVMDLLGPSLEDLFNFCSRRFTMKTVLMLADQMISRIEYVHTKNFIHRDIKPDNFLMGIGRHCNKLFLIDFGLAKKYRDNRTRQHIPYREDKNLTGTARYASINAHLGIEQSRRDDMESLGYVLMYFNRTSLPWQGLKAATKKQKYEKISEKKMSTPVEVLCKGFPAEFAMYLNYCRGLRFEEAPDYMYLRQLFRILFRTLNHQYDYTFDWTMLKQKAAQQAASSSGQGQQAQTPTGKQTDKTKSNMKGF
# Sequence of UniProt P06493 (P06493 whole entry, looked up): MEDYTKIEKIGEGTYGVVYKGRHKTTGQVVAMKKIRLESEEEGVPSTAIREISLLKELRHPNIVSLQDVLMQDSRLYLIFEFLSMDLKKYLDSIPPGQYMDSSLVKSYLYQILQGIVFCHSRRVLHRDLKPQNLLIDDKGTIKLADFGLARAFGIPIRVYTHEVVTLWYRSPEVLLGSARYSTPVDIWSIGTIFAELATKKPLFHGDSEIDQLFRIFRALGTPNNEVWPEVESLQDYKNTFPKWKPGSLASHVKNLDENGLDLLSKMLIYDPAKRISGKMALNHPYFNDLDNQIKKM
# Sequence of UniProt Q9BWU1 (Q9BWU1 whole entry, looked up): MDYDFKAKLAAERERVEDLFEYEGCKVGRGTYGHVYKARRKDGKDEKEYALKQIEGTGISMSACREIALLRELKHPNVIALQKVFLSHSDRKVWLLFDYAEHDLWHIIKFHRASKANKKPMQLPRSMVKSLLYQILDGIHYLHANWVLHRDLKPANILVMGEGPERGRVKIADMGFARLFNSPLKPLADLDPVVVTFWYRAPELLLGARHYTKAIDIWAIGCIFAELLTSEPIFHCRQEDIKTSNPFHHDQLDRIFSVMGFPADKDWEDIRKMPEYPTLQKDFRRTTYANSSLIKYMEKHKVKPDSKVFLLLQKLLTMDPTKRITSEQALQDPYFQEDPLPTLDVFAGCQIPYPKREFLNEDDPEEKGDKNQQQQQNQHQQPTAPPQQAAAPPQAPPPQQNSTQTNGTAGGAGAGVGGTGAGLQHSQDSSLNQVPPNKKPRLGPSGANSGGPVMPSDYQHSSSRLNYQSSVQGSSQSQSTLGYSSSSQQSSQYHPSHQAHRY
# Sequence of UniProt P51946 (P51946 whole entry, looked up): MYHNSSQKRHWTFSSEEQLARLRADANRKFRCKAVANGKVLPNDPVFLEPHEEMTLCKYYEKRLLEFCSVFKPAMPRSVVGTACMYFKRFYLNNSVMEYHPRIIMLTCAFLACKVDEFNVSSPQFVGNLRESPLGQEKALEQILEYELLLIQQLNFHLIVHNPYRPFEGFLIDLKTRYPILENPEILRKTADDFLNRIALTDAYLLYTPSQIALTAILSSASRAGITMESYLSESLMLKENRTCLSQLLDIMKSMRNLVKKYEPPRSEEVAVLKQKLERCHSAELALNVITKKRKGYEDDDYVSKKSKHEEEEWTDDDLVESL
# Sequence of UniProt P41208 (P41208 whole entry, looked up): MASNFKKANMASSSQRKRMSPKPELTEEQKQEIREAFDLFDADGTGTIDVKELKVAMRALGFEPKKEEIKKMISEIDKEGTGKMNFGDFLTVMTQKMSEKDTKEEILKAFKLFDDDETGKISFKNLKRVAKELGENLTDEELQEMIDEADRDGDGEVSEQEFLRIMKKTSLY
# Sequence of UniProt Q9UNS2 (Q9UNS2 whole entry, looked up): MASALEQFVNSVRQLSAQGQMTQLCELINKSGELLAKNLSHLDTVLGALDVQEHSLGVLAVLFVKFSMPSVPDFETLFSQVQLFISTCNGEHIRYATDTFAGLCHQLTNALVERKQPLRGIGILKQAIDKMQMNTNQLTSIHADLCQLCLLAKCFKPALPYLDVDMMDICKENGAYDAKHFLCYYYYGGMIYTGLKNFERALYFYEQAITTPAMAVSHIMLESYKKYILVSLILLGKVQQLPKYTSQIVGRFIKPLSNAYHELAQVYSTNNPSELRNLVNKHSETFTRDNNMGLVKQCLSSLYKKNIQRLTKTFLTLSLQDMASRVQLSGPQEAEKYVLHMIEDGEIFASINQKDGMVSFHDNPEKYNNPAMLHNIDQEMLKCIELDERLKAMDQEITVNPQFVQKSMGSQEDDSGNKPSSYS
# Sequence of UniProt A6NHX0 (A6NHX0 whole entry, looked up): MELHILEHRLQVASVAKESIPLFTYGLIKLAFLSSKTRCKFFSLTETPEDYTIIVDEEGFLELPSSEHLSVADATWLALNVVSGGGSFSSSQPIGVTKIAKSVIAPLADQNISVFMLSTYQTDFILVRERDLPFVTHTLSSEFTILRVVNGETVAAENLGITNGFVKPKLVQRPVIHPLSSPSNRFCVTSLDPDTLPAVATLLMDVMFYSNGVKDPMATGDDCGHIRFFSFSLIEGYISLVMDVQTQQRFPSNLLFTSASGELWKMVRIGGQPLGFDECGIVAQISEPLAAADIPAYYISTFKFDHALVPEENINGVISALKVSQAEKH
row,Target,log2 fold change
1,COPS3 isoform 2 (UniProt Q9UNS2),0.135
2,CELF2 isoform 3 (UniProt O95319),0.009
3,CDC42EP1 (UniProt Q00587),-0.089
4,CHCHD1 (UniProt Q96BP2),-0.004
5,CERT isoform 3 (UniProt Q9Y5P4),0.019
6,CORO2A (UniProt Q92828),0.078
7,CDK5RAP3 isoform 4 (UniProt Q96JB5),-0.057
8,CASP2 (UniProt P42575),-0.004
9,CASTOR2 (UniProt A6NHX0),-0.104
10,CBX1 (UniProt P83916),0.066
11,CLTB (UniProt P09497),-0.025
12,COG2 (UniProt Q14746),-0.103
13,CEMIP2 (UniProt Q9UHN6),0.04
14,CCNH (UniProt P51946),-0.019
15,CDK1 (UniProt P06493),-0.024
16,"CLUH, A0A494C0R8",0.119
17,CLINT1 (UniProt Q14677),0.16
18,CHD4 isoform 2 (UniProt Q14839),0.007
19,COMMD1 (UniProt Q8N668),-0.013

row,Target,log2 fold change
1,CS (UniProt O75390),0.005
2,CCM2 isoform 2 (UniProt Q9BSQ5),-0.019
3,CAB39L (UniProt Q9H9S4),0.154
4,CBS (UniProt P35520),0.016
5,CHD3 isoform 3 (UniProt Q12873),-0.001
6,CAMSAP1 isoform 3 (UniProt Q5T5Y3),-0.003
7,CLASP2 (UniProt O75122),-0.003
8,CNTN4 (UniProt Q8IWV2),-0.148
9,COMMD2 (UniProt Q86X83),0.015
10,CAMKK2 (UniProt Q96RR4),0.011
11,CSNK1A1 (UniProt P48729),0.009
12,CASP3 (UniProt P42574),0.044
13,CDK19 (UniProt Q9BWU1),-0.013
14,C1D (UniProt Q13901),-0.043
15,CETN2 (UniProt P41208),0.057
16,CASP8 isoform 9 (UniProt Q14790),0.005
17,CLINT1 isoform 3 (UniProt Q14677),0.111
18,CPSF7 isoform 3 (UniProt Q8N684),-0.011
19,CLPP (UniProt Q16740),0.01

# Source: the supplement of paper PMC10849652
